# The entries come from a sample that favours the strongest signals as a whole.
# How the values were obtained:
# Experiment in all cases: glycan array binding signal (z-score within array); higher = stronger binding
# Settings in all cases: glycan notation: IUPAC condensed, linker removed
# [1] = molecular target: Fuc(a1-2)Gal(b1-3)GlcNAc(b1-3)[Neu5Ac(a2-6)Gal(b1-4)GlcNAc(b1-6)]Gal(b1-4)Glc
# In short: (§1)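 Glycan array data came from 3228 arrays in the Consortium for Functional Glycomics database, and only arrays with an available protein sequence were kept. Glycan names were put into IUPAC-condensed notation, and columns mapping to the same glycan were averaged. The binding signal is a within-array Z-score, averaged across arrays of one protein sequence run at different concentrations or buffers and across linkers. A negative Z-score can be read as non-binding.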
# [2] = molecular target: Fuc(a1-2)Gal(b1-3)[Fuc(a1-4)]GlcNAc
# In short: as §1
# [3] = molecular target: Fuc(a1-2)Gal(b1-4)GlcNAc(b1-6)GalNAc
# In short: as §1
# [4] = molecular target: Fuc(a1-2)Gal(b1-4)GlcNAc6S
# In short: as §1
# [5] = molecular target: Fuc(a1-2)[Gal(a1-3)]Gal(b1-3)GalNAc(b1-3)Gal(a1-4)Gal(b1-4)Glc
# In short: as §1
# [6] = molecular target: Fuc(a1-2)[Gal(a1-3)]Gal(b1-4)Glc
# In short: as §1
# [7] = molecular target: Fuc(a1-2)[Gal(a1-3)]Gal(b1-4)GlcNAc(b1-6)GalNAc
# In short: as §1
# [8] = molecular target: Fuc(a1-2)[GalNAc(a1-3)]Gal(b1-3)GalNAc(a1-3)[Fuc(a1-2)]Gal(b1-4)GlcNAc
# In short: as §1
# [9] = molecular target: Fuc(a1-2)[GalNAc(a1-3)]Gal(b1-4)[Fuc(a1-3)]GlcNAc(b1-3)GalNAc
# In short: as §1
# [10] = molecular target: Fuc(a1-3)[Gal(b1-4)]GlcNAc6S
# In short: as §1
# [11] = molecular target: Gal(a1-3)Gal(b1-4)[Fuc(a1-3)]GlcNAc(b1-2)Man(a1-3)[Gal(a1-3)Gal(b1-4)[Fuc(a1-3)]GlcNAc(b1-2)Man(a1-6)]Man(b1-4)GlcNAc(b1-4)GlcNAc
# In short: as §1
# [12] = molecular target: Gal(a1-4)Gal(b1-3)GlcNAc(b1-2)Man(a1-3)[Gal(a1-4)Gal(b1-3)GlcNAc(b1-2)Man(a1-6)]Man(b1-4)GlcNAc(b1-4)GlcNAc
# In short: as §1
# [13] = molecular target: Gal(a1-4)Gal(b1-4)GlcNAc(b1-2)Man(a1-3)[Gal(a1-4)Gal(b1-4)GlcNAc(b1-2)Man(a1-6)]Man(b1-4)GlcNAc(b1-4)GlcNAc
# In short: as §1
# [14] = molecular target: Gal(a1-4)Gal(b1-4)GlcNAc(b1-3)Gal(b1-4)Glc
# In short: as §1
# [15] = molecular target: Gal(b1-3)Gal(b1-4)GlcNAc
# In short: as §1
# [16] = molecular target: Gal(b1-3)GalNAc
# In short: as §1
# [17] = molecular target: Gal(b1-3)GalNAc(a1-3)[Fuc(a1-2)]Gal(b1-4)Glc
# In short: as §1
# [18] = molecular target: Gal(b1-3)GalNAc(a1-3)[Fuc(a1-2)]Gal(b1-4)GlcNAc
# In short: as §1
# [19] = molecular target: Gal(b1-3)GalNAc(b1-3)Gal
# In short: as §1
# [20] = molecular target: Gal(b1-3)GalNAc(b1-3)Gal(a1-4)Gal(b1-4)Glc
# In short: as §1
# [21] = molecular target: Gal(b1-3)GalNAc(b1-4)Gal(b1-4)Glc
# In short: as §1
# [22] = molecular target: Gal(b1-3)GalNAc(b1-4)[Neu5Ac(a2-3)]Gal(b1-4)Glc
# In short: as §1
# [23] = molecular target: Gal(b1-3)GlcNAc(b1-3)Gal(b1-4)GlcNAc(b1-3)Gal(b1-4)GlcNAc(b1-2)[Gal(b1-3)GlcNAc(b1-3)Gal(b1-4)GlcNAc(b1-3)Gal(b1-4)GlcNAc(b1-6)]Man(a1-6)[Gal(b1-3)GlcNAc(b1-3)Gal(b1-4)GlcNAc(b1-3)Gal(b1-4)GlcNAc(b1-2)Man(a1-3)]Man(b1-4)GlcNAc(b1-4)[Fuc(a1-6)]GlcNAc
# In short: as §1
# [24] = molecular target: Gal(b1-3)[Fuc(a1-4)]GlcNAc(b1-3)Gal(b1-4)[Fuc(a1-3)]GlcNAc
# In short: as §1
# [25] = molecular target: Gal(b1-3)[Neu5Ac(a2-6)]GalNAc
# In short: as §1
# [26] = molecular target: Gal(b1-4)GlcNAc(b1-2)Man(a1-3)[Gal(b1-4)GlcNAc(b1-2)Man(a1-6)][Gal(b1-4)GlcNAc(b1-4)]Man(b1-4)GlcNAc(b1-4)[Fuc(a1-6)]GlcNAc
# In short: as §1
# [27] = molecular target: Gal(b1-4)GlcNAc(b1-2)[Gal(b1-4)GlcNAc(b1-6)]Man(a1-6)[GlcNAc(b1-4)][Gal(b1-4)GlcNAc(b1-2)[Gal(b1-4)GlcNAc(b1-4)]Man(a1-3)]Man(b1-4)GlcNAc(b1-4)[Fuc(a1-6)]GlcNAc
# In short: as §1
# [28] = molecular target: Gal(b1-4)GlcNAc(b1-3)Gal(b1-4)Glc
# In short: as §1
# [29] = molecular target: Gal(b1-4)GlcNAc(b1-6)[Gal(b1-3)]GalNAc
# In short: as §1
# [30] = molecular target: Gal(b1-4)GlcNAc(b1-6)[Gal(b1-4)GlcNAc(b1-3)]GalNAc
# In short: as §1
binder,measurement,setting,value
Epa10 (protein) MNEKIFRYLTLLFLFELARSLPVEDKLNIKKVFEKRAVDFTPFAHYPRPEGCSSPPNSVSVGLHMNLYNYPYLYVKPSTKGMFTNDTNSDADGETDGDSAGGIEGRAGQCWNPEYQDPNFPRFGYKQYGEFGASDNVNGDISWDHNEFTEGCKPVLAALPPGYNYPDEITFSNFTMVLSGYFKPKTSGVYKFELKADDFILFNFGAKNAFECCNREESIDNFGPYVAYAMWPNQADQELEVYLFEDSYYPLRLFYNNRDYHSKFKIGFYPPGQTTITFDFDGYLFMLDDTGNECRDSIRYRTVCDDKVVDDTTYSTRYSTSMVPGGGSDVITIYYIRMKCEEEDCLGQWDPINNVCYSPDDCADDGGYWNGQMCDQSCKLEGGIVNPDTGDCDKSCIESGGFLDENGNCDTTCRDDGGMLVEGQCDYQCKEAGGILVGDHCDTTCVDSGGKLNEDGTCDHSCRDQGGQLDENGECDTSCKDSGGMLIEGECDTSCKDEGGQLDDNNECINHCKDQGGIIDENGNCDTSCKDSGGKLDESGACDTSCRDDGGIIDENGNCNTTCRDDGGIIVGDHCDTSCRDAGGILIEDHCDTTCRDSGGKLNEDGTCDHSCRDQGGQLDENGKCDYSCKNGGGKLDEDGNCDMSCKENGGKLDENGDCDLSCKEDGGKLDGNGDCDYSCKEEGGVIDESGNCNTTCKDSGGQIIDGECNYGCIEVGGVVIDGECDTSCIDSGGILDGDGNCDRSCIESGGVLEDGACNTTCRDSGGQLNVDGTCDTSCRDDGGMLVEGQCDYQCKEAGGILEDGECVFPPTSSSTSETSSTTDQSSLQSDDSSMESSSTPMDSSTIESSSSEIITSESESESVPIASSSSEVMTSESESESIPILTSSSEIPIASSSSEIPVASSSSEIIIPESESESVPVASSSSEIPIASSSSEIPVASSSSEIPVASSSSEIIIPESESESIPIESTSSEAVSSRSESDSSYPTPTPTTTTITTWPNPIQPTTSNSSPIVSSSTETPGIAESSSRISDLESSRRTSILGDDRTRTRTTITSTITEDGQIITITTTVTGFVPEPTGETEGNGSDDENPENPIENNTDENEFLDPEFTDDIPDDPAGPEDNGNGPVNPEQGNDNDPVNLEDSGNNGAVNPEQAPVNDEDNGGNDPVNPEQDNNNGPANPGQDSTNGSGNSDQIDNNPPTPEENAGDGNSNGNDPADPSRRTSILGDERTRASPGGTSQPTGANGNVNGNSPGANVNGGGTGNSNNNNNNNNNNNNGNAPNGGDGSNGDANQGPSRRTSLLGDERTRAGQAAPTGGSSPDNGIAGDTSNNGGAIVSQQVDDGGAGSPRRTSILGDVRSRTTLNGEVLNFEGSGVRRAVAGNLALPLMMVGLVFNL,glycan array binding signal (z-score),[1],-0.195
same,glycan array binding signal (z-score),[2],-0.222
same,glycan array binding signal (z-score),[3],-0.172
same,glycan array binding signal (z-score),[4],-0.198
same,glycan array binding signal (z-score),[5],-0.256
same,glycan array binding signal (z-score),[6],-0.272
same,glycan array binding signal (z-score),[7],-0.16
same,glycan array binding signal (z-score),[8],-0.215
same,glycan array binding signal (z-score),[9],-0.113
same,glycan array binding signal (z-score),[10],-0.223
same,glycan array binding signal (z-score),[11],0.134
same,glycan array binding signal (z-score),[12],3.35
same,glycan array binding signal (z-score),[13],1.46
same,glycan array binding signal (z-score),[14],1.2
same,glycan array binding signal (z-score),[15],4.92
same,glycan array binding signal (z-score),[16],3.84
same,glycan array binding signal (z-score),[17],3.03
same,glycan array binding signal (z-score),[18],3.87
same,glycan array binding signal (z-score),[19],6.03
same,glycan array binding signal (z-score),[20],4.11
same,glycan array binding signal (z-score),[21],17
same,glycan array binding signal (z-score),[22],4.18
same,glycan array binding signal (z-score),[23],0.117
same,glycan array binding signal (z-score),[24],-0.254
same,glycan array binding signal (z-score),[25],3.73
same,glycan array binding signal (z-score),[26],-0.267
same,glycan array binding signal (z-score),[27],0.014
same,glycan array binding signal (z-score),[28],-0.234
same,glycan array binding signal (z-score),[29],2.59
same,glycan array binding signal (z-score),[30],0.208

# From the supplement of paper PMC8728848
